# Assay results taken from PubChem BioAssay.
# Calls of active or inactive are those of the source.
# Key:
# [1] = system: PRMT1 (protein arginine N-methyltransferase 1); assay: PRMT1 binders on small-molecule microarrays, primary screen, biochemical, small-molecule microarray, 635 nm fluorescence (AID 1088); conditions: small-molecule microarray binding, higher = more signal;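 note: binding of Prmt1 protein to compounds spotted on small-molecule microarray slides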
# [2] = yeast growth modulation, basal conditions, primary screen, YJM789 clinical isolate, OD600, 24 h (AID 1089);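 note: growth of clinical yeast isolate S. cerevisiae YJM 789 seeded 1000 cells per well; test concentration not given here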; conditions: S. cerevisiae YJM789 growth, higher = more signal, called active from +8 up or from −8 down
# [3] = fission yeast growth modulation, primary screen, strain 972, OD600, 24 h, no modulator (AID 1090);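 note: basal condition with compound alone and no growth modifier present; test concentration not given here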; conditions: S. pombe 972 growth, higher = more signal, called active from +8 up or from −8 down
# [4] = S. cerevisiae growth modulation with rapamycin, primary screen, strain BY4716, OD600, 96 h (AID 1091); conditions: higher = more signal, called active from +8 up or from −8 down; note: test concentration not given here
# [5] = target: Torsin-1A-interacting protein 2 (Homo sapiens) (UniProt Q8NFQ8); assay: LULL1 binders on small-molecule microarray, primary screen, cell lysate, human LULL1 lysate, 635/667 nm fluorescence (AID 1092); conditions: hLULL1 lysate binding, 635 nm fluorescence, higher = more signal;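 note: probe is lysate of COS7 cells overexpressing human LULL1; score merges per-feature 667 nm fluorescence with signal-to-noise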
# Torsin-1A-interacting protein 2 (Homo sapiens), sequence (Q8NFQ8 whole entry, looked up): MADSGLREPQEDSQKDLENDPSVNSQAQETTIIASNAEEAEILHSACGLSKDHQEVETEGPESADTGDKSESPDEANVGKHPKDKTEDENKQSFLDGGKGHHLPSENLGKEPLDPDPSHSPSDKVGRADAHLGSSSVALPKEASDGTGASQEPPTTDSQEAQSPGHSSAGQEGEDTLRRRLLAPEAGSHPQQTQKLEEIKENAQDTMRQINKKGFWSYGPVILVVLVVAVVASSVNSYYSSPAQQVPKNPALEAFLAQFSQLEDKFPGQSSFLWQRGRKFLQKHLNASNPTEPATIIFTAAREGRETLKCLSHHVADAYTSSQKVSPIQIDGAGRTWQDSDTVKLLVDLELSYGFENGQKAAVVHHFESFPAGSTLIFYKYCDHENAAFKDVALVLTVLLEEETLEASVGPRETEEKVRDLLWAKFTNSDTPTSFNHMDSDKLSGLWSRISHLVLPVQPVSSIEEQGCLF
# [6] = E. coli growth modulation, two-sided OD650, primary screen, E. coli filamentation project, strain DRC41, 24 h (AID 1093); conditions: OD650, 24 h, higher = more signal, called active from +8 up or from −8 down;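 note: MC1000 strain lacking acrAB efflux and sulA so SOS filamentation is blocked; test concentration not given here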
# [7] = small-molecule microarray binders of probe aLefty2, primary screen, biochemical, biotinylated probe, 635/667 nm fluorescence (AID 1094); conditions: higher = more signal;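 note: score merges spot fluorescence near 667 nm with spot signal-to-noise ratio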
# [8] = system: Noggin (protein binding on small-molecule microarray); assay: Noggin binders on small-molecule microarray, primary screen, biochemical, 635/667 nm fluorescence (AID 1095); conditions: 635 nm fluorescence, higher = more signal;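 note: score merges 667 nm feature fluorescence with signal to noise over triplicate slides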
# [9] = target: Neurogenic locus notch homolog protein 3 (Homo sapiens) (UniProt Q9UM47); assay: NOTCH3 binders on small-molecule microarray, primary screen, biochemical, 635/667 nm fluorescence (AID 1096); conditions: NOTCH3 binding, 635 nm fluorescence, higher = more signal
# Neurogenic locus notch homolog protein 3 (Homo sapiens), sequence (Q9UM47 whole entry, looked up): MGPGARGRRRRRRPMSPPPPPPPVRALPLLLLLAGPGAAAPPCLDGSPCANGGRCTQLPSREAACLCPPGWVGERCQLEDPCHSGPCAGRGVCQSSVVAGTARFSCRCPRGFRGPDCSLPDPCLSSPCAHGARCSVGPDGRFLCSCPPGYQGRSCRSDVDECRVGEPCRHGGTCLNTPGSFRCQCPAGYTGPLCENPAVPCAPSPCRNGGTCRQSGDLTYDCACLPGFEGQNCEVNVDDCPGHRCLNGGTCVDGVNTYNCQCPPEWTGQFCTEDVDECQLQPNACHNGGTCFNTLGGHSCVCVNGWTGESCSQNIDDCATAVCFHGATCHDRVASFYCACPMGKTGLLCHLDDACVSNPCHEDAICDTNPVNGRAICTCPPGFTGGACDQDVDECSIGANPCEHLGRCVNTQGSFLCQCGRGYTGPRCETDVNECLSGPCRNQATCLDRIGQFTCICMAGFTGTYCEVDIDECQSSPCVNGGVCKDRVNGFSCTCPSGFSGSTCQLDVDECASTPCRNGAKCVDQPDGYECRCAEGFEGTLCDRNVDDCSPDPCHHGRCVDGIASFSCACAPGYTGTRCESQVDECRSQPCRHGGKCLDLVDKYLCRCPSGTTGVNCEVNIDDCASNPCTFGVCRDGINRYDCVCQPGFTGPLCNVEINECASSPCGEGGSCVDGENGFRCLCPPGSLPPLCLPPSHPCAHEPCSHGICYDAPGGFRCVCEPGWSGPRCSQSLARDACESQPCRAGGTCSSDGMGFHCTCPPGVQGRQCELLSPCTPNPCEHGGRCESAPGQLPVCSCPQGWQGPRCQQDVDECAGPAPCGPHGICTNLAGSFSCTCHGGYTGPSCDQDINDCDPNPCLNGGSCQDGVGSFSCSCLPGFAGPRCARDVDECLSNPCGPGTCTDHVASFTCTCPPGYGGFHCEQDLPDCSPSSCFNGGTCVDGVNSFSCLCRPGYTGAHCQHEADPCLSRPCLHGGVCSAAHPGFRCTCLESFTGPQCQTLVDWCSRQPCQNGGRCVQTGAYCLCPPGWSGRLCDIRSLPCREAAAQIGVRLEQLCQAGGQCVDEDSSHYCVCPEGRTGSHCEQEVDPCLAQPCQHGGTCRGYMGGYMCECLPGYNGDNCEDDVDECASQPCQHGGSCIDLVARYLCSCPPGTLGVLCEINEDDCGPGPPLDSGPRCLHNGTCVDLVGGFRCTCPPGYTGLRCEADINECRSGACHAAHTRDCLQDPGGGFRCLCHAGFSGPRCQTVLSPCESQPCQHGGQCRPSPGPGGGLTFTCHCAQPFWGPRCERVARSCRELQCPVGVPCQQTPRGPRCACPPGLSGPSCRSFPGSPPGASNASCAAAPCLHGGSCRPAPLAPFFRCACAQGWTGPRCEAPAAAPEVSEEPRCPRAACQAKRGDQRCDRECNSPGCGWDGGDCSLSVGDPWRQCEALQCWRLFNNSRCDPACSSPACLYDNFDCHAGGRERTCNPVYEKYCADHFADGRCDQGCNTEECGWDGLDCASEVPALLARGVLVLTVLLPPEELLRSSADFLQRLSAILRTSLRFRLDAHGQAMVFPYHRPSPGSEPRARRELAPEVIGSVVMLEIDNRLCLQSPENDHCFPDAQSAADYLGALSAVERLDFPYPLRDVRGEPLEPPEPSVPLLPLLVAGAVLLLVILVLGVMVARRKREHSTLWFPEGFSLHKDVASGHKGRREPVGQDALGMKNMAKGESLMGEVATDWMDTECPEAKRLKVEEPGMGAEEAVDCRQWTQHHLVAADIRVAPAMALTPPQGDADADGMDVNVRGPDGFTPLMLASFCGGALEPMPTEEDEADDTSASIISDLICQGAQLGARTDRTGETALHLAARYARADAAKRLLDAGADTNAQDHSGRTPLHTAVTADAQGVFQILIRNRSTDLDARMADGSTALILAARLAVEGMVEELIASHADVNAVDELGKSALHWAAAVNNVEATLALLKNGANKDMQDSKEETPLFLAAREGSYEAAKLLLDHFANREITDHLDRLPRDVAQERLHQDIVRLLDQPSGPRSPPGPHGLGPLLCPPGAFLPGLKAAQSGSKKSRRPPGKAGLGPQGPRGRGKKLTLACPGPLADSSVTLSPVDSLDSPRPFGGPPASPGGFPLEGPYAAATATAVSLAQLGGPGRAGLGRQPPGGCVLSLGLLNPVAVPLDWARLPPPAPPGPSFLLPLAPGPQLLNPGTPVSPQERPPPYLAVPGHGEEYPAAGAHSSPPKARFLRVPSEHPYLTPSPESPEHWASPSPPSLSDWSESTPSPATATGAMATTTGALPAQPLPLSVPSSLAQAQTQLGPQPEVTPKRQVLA
# [10] = small-molecule microarray binders of probe aEGFR, primary screen, biochemical, biotinylated probe, 635/667 nm fluorescence (AID 1097); conditions: higher = more signal;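 note: probe is a biotinylated anti-EGFR antibody binding compounds printed on slides; score combines fluorescence near 667 nm and signal to noise of each spot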
# [11] = system: Plasmodium falciparum Sir2 (PF13_0152, Sir2A); assay: pfSir2 binders on small-molecule microarrays, primary screen, biochemical, small-molecule microarray, 635 nm fluorescence (AID 1098); conditions: small-molecule microarray binding, fluorescence 635 nm; higher = more signal;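 note: score merges spot fluorescence intensity with its signal-to-noise ratio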
# [12] = small-molecule microarray binders of probe aDKK1, primary screen, biochemical, biotinylated probe, 635/667 nm fluorescence (AID 1099); conditions: higher = more signal;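 note: score merges 667nm spot fluorescence with signal to noise across triplicate slides; reference of the scale not given here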
# [13] = small-molecule microarray binders of probe aCHRDL2, primary screen, biochemical, biotinylated probe, 635/667 nm fluorescence (AID 1100); conditions: higher = more signal
# [14] = splicing luciferase reporter signal modulators, primary screen, spliceosome inhibition project, cell-based, HEK293, splice +/- reporter (AID 1101); conditions: luminescence, 24 h, higher = more signal, called active from +8 up or from −8 down;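 note: HEK293 cells carrying a splicing-competent luciferase reporter gene; test concentration not given here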
# [15] = target: Fibroblast growth factor 10 (Homo sapiens) (UniProt O15520); assay: FGF10 binders on small-molecule microarrays, primary screen, biochemical, small-molecule microarray, 635 nm fluorescence (AID 1102); conditions: FGF10 binding, fluorescence 635 nm, higher = more signal
# Fibroblast growth factor 10 (Homo sapiens), sequence (O15520 whole entry, looked up): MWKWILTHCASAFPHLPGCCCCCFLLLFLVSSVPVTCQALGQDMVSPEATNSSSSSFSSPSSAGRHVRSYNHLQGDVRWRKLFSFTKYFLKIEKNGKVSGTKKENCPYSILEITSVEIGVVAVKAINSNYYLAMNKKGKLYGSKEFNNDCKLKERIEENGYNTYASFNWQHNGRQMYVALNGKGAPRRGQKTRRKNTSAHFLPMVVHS
# [16] = system: glycogen synthase kinase-3 (GSK3A per assay name; protocol says GSK3B); assay: GSK3 binders on small-molecule microarrays, primary screen, biochemical, small-molecule microarray, 635 nm fluorescence, GSK3A (AID 1103); conditions: small-molecule microarray binding, fluorescence 635 nm; higher = more signal; note: the record names both GSK3A and GSK3B
# [17] = target: Epidermal growth factor receptor (Homo sapiens) (UniProt P00533); assay: EGFR binders on small-molecule microarrays, primary screen, biochemical, small-molecule microarray, 635 nm fluorescence (AID 1104); conditions: EGFR binding, higher = more signal;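 note: score merges 667 nm emission intensity with spot signal to noise over triplicate slides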
# Epidermal growth factor receptor (Homo sapiens), sequence (P00533 whole entry, looked up): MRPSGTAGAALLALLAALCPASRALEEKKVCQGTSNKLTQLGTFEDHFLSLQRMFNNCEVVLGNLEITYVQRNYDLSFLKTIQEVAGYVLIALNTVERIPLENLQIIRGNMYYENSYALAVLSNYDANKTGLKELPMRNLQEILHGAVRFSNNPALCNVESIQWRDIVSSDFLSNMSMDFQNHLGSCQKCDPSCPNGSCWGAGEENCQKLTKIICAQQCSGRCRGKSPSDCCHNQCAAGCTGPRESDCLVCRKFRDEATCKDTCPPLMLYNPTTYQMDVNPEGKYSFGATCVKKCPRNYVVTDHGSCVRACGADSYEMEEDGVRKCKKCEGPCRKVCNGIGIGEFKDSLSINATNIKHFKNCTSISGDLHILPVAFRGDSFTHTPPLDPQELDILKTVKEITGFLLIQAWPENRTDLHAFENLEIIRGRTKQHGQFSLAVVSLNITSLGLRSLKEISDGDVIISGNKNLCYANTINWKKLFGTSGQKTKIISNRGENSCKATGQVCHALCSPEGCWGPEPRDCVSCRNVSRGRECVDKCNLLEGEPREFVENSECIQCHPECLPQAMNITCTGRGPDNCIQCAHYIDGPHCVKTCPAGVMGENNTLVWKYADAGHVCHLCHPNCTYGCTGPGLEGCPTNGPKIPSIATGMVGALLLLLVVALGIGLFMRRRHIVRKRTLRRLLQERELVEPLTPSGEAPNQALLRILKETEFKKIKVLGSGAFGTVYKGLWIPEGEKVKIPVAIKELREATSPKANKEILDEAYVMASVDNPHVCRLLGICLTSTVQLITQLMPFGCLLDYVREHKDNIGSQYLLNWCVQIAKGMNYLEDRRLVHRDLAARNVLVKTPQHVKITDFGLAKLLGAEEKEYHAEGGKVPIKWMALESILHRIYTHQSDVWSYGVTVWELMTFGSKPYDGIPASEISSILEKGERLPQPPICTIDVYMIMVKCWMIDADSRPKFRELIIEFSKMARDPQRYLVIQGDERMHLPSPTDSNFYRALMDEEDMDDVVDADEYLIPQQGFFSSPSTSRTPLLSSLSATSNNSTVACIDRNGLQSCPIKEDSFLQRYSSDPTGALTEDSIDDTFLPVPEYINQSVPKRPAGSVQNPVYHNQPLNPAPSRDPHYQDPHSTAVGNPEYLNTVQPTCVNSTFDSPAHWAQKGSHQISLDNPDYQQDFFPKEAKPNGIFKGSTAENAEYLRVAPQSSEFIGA
# [18] = target: Follistatin-related protein 3 (Homo sapiens) (UniProt O95633); assay: FSTL3 binders on small-molecule microarrays, primary screen, biochemical, small-molecule microarray, 635 nm fluorescence (AID 1105); conditions: FSTL3 binding, higher = more signal;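 note: score merges emission near 667 nm and signal to noise per printed spot across three slides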
# Follistatin-related protein 3 (Homo sapiens), sequence (O95633 whole entry, looked up): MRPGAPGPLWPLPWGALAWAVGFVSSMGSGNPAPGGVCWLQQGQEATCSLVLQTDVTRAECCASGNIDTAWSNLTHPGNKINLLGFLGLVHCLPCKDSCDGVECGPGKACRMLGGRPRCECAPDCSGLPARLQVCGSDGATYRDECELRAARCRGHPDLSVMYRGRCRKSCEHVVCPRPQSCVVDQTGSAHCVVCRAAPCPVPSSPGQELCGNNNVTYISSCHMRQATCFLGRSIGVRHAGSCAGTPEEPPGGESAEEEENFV
# [19] = target: Dickkopf-related protein 1 (Homo sapiens) (UniProt O94907); assay: DKK1 binders on small-molecule microarrays, primary screen, biochemical, small-molecule microarray, 635 nm fluorescence scan (AID 1106); conditions: DKK1 binding, higher = more signal;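 note: score merges emission near 667 nm with signal to noise over three replicate slides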
# Dickkopf-related protein 1 (Homo sapiens), sequence (O94907 whole entry, looked up): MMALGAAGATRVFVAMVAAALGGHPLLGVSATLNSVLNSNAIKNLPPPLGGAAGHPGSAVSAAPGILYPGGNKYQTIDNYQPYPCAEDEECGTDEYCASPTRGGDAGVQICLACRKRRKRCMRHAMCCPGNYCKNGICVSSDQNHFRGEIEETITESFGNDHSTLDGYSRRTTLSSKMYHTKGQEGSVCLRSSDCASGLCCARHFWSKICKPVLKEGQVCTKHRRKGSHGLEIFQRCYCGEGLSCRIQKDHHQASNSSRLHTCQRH
# [20] = system: Inhibin beta A chain (activin A); assay: INHBA (activin A) binders on microarrays, primary screen, biochemical, small-molecule microarray, 635 nm fluorescence scan (AID 1107); conditions: small-molecule microarray binding, higher = more signal;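 note: mouse activin A protein probed at 4.33 µg/mL on printed slides; score merges bound-protein fluorescence near 667 nm with spot signal-to-noise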
Compound,composite z-score [1],z-score [2],z-score [3],z-score [4],composite z-score [5],z-score [6],composite z-score [7],composite z-score [8],composite z-score [9],composite z-score [10],composite z-score [11],composite z-score [12],composite z-score [13],z-score [14],composite z-score [15],composite z-score [16],composite z-score [17],composite z-score [18],composite z-score [19],composite z-score [20]
COC(=O)[C@@]1(Cc2ccc(OC)cc2)[C@H]2c3cc(C(=O)N4CCCC4)n(CCc4ccc(O)c(O)c4)c3C[C@H]2CN1C(=O)c1ccccc1,-0.445,-0.087 (inactive),0.208 (inactive),0.751 (inactive),3.62,-0.765 (inactive),0.491,-0.17,-0.122,0.212,1.49,0.845,1.35,-0.73 (inactive),0.0136,0.0777,-0.352,-0.269,-0.45,1.76
COCCCNC(=O)[C@@H]1c2ccccc2C(=O)N(Cc2ccccc2)[C@H]1c1ccc(CO)cc1,0.726,-1.29 (inactive),-0.0108 (inactive),-0.212 (inactive),1.53,-0.167 (inactive),0.384,0.525,0.109,0.236,0.698,0.698,0.655,-0.403 (inactive),0.223,0.437,0.851,0.197,0.549,0.353
O=C1[C@H]2C=C(I)[C@H](C[C@@H]2OCCCCO)[C@@]12CO2,0.9,-1.04 (inactive),-0.983 (inactive),0.0593 (inactive),0.512,-1.09 (inactive),-0.0534,0.573,0.186,-0.165,1.15,-0.0509,0.0634,0.0898 (inactive),-0.0509,0.0622,-0.15,-0.0542,0.062,0.873
CC(C)CNC(=O)[C@@]1(Cc2ccccc2I)c2ccccc2C(=O)N(Cc2ccccc2C(F)(F)F)[C@H]1c1ccc(CO)cc1,1.15,-0.618 (inactive),-0.0802 (inactive),-0.403 (inactive),1.6,0.164 (inactive),-0.101,-0.518,-0.771,-0.201,-0.164,0.104,0.836,0.368 (inactive),0.122,-0.95,-1.17,-0.978,-0.822,0.598
C=CCNC(=O)[C@H]1[C@@H]2C(=O)O[C@@H](c3ccccc3)[C@@H](c3ccccc3)N2[C@@H](c2ccc(OCCO)cc2)[C@]12C(=O)Nc1ccc(C#CCC(C(=O)OC)C(=O)OC)cc12,1.56,1.63 (inactive),1.79 (inactive),5.79 (inactive),2.74,0.0251 (inactive),0.187,0.608,1.08,-0.004,1.25,0.313,0.655,0.279 (inactive),1.29,1.09,0.787,1.25,0.83,0.559
CCCNC(=O)[C@@]1(Sc2ccc(C)cc2)CC(=O)N(Cc2ccccc2C(F)(F)F)[C@@H]1c1ccc(CO)cc1I,1.53,-0.36 (inactive),-2.45 (inactive),0.283 (inactive),2.19,-1.57 (inactive),-0.0125,0.932,0.958,-0.0435,1.53,0.277,0.726,-1.6 (inactive),0.441,0.119,-0.293,1.01,0.262,1.24
Cc1ccc(C2C3C(=O)CC4C(=O)N(c5ccccc5)C(=O)C4C3CN2S(=O)(=O)c2ccc(C)cc2)cc1 (stereo not given),1.32,0.799 (inactive),0.499 (inactive),1.45 (inactive),2.93,0.0125 (inactive),0.571,0.0835,1.12,0.786,0.0792,1.24,1.05,0.495 (inactive),0.924,0.816,0.381,0.773,0.112,0.385
CC(C)C(=C=CC[C@H](O)c1ccc(CO)o1)CCO,1.52,-0.0662 (inactive),-0.697 (inactive),-0.536 (inactive),1.51,-0.253 (inactive),-0.28,0.679,0.787,-0.14,0.458,-0.288,-0.471,0.241 (inactive),0.494,0.621,-0.115,0.402,0.0097,0.411
COc1ccc(CCNC(=O)[C@@]2(c3ccc([N+](=O)[O-])cc3)CC(=O)N(CC34CC5CC(CC(C5)C3)C4)[C@@H]2c2ccc(CO)cc2I)cc1,1.54,0.484 (inactive),0.369 (inactive),6.17 (inactive),2.83,0.376 (inactive),-0.387,1.52,1.1,-0.151,1.01,-0.153,-0.263,-0.287 (inactive),1.15,1.04,0.233,0.861,0.424,-0.444
O=C1O[C@H](c2ccccc2)[C@H](c2ccccc2)N2[C@H]1[C@@H](C(=O)NC[C@H](O)c1ccccc1)[C@]1(C(=O)Nc3ccc(C#CC4=CCCCC4)cc31)[C@H]2c1ccccc1OCCO,1.43,2.2 (inactive),-0.874 (inactive),2.64 (inactive),1.64,-0.0991 (inactive),0.107,0.545,0.786,0.032,0.312,0.697,0.722,-1.74 (inactive),0.439,1.13,0.208,0.627,0.359,1.06
CN1C(=O)C2C=CC(C(O)c3ccccc3)N(N3CCCCC3)C2C1=O (stereo not given),0.664,0.201 (inactive),0.24 (inactive),0.404 (inactive),3.52,-2.05 (inactive),0.0215,0.145,0.646,0.0713,1.75,0.159,0.846,0.651 (inactive),1.26,0.83,-0.0247,0.494,0.0514,0.932
CCCC1(C(=O)OC)C=C2C(=C(c3ccccc3)C(=O)C2C)CN1 (stereo not given),-0.406,0.283 (inactive),0.312 (inactive),0.763 (inactive),1.64,-0.375 (inactive),0.248,-0.533,0.0144,0.0384,-0.495,0.717,1.16,-1.14 (inactive),-0.157,-0.636,-0.278,-0.0458,-0.704,1.44
CN(C)C(=O)[C@]1(Cc2ccccc2)N=C(c2ccc(OCCCO)cc2)O[C@@H]1c1ccccc1N=[N+]=[N-],1.56,-0.305 (inactive),-0.655 (inactive),1.06 (inactive),2.84,0.841 (inactive),0.141,1.35,1.12,0.438,0.684,0.74,1.05,-0.968 (inactive),1.5,1.3,0.382,0.817,0.173,1.25
COc1ccc([Si](C)(C)[C@@H]2[C@@H](CCO)O[C@]3(C(=O)N(Cc4cccc(N5CCOC5=O)c4)c4ccccc43)[C@H]2C)cc1,1.42,4.03 (inactive),0.643 (inactive),37.8 (active),0.97,0.516 (inactive),-0.0357,0.825,0.797,-0.0564,0.75,0.644,0.246,-0.871 (inactive),0.415,0.67,0.0548,0.648,0.405,0.593
CC1CC/C=C\[C@H]2OC34C=CCN(Cn5nnc6ccccc65)C(=O)[C@H]3N(CCCCCO)C(=O)[C@@H]4C2C(=O)O1 (stereo not given in full),0.547,0.31 (inactive),0.423 (inactive),-0.644 (inactive),2.47,0.752 (inactive),-0.169,-0.355,-0.432,-0.18,0.285,-0.415,0.598,0.271 (inactive),-1.26,-1.32,-0.494,-0.186,-1.27,-0.318
CN(C)CCCC[C@@H]1NC(=O)[C@H]2C[C@@H](C(=O)NCCCCCN)[C@@H](c3cccc(OCCO)c3)N2C1=O,1.54,-0.717 (inactive),-5.79 (inactive),-0.503 (inactive),2.26,1.04 (inactive),0.801,1.38,0.339,0.374,1.11,1.33,1.04,0.0522 (inactive),1.2,1.06,0.0076,0.0876,0.453,1.41
O=C1NC(=O)C2C1C=CC(C(O)C=Cc1ccc([N+](=O)[O-])cc1)N2Nc1ccc(Cl)cc1Cl (stereo not given),0.782,-0.17 (inactive),-1.23 (inactive),-0.103 (inactive),2.47,-2.27 (inactive),0.729,-0.518,1.11,0.285,0.373,1.19,1.17,-0.509 (inactive),0.641,0.364,0.41,1.02,0.0567,1.11
C=CCN1C(=O)[C@]2(Cc3ccccc3)N=C(c3ccc(OCCCO)cc3)O[C@@H]2c2ccccc21,1.53,0.331 (inactive),-0.694 (inactive),1.46 (inactive),3.13,0.482 (inactive),0.295,1.2,1.15,0.133,1.16,0.0729,0.795,-1.37 (inactive),0.755,1.27,0.781,0.878,0.547,1.13
COCCCNC(=O)[C@@]1(CCS(=O)(=O)c2ccccc2)N=C(c2ccc(OCCCO)cc2)O[C@H]1c1ccccc1N=[N+]=[N-],1.53,-1.2 (inactive),0.431 (inactive),1.36 (inactive),3.47,0.299 (inactive),0.155,0.908,1.07,0.0135,1.41,0.879,0.942,-0.0182 (inactive),1.49,0.79,-0.0333,1.25,0.267,0.796
COCCCNC(=O)[C@@]1(Sc2ccc(C)cc2)CC(=O)N(Cc2ccccc2Cl)[C@@H]1c1ccc(CO)cc1,1.54,-0.15 (inactive),-0.429 (inactive),-0.439 (inactive),2.74,-1.29 (inactive),0.0112,1.05,1.12,-0.0874,1.36,0.0942,0.0166,-0.87 (inactive),0.977,0.56,0.491,1.36,0.553,0.595
